Experimental data taken from PubChem BioAssay AID449762 (Southern Research Specialized Biocontainment Screening …, 2010).
About 1,900 (0.58%) of roughly 330,000 compounds were called active. Inconclusive results (about 4%) are left out. No stated cut-off is given here; in the data, inconclusive means inhibition above about 70% without an active follow-up result; inactive means below that. Not all results are given here. Potency and affinity values are given separately.

Assay: M. tuberculosis growth inhibition, HTS (AID 449762);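 further: bacterial growth assessed after seven days of incubation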
Settings: M. tuberculosis H37Rv growth inhibition, 7H9 media; at 25 µM; stronger effect = higher value

| Compound | inhibition |
| --- | --- |
| O=C(O)CCn1nnc(-c2ccccc2)n1 | -0.81% (inactive) |
| COc1ccc(OCC(=O)N(Cc2ccco2)C2CCS(=O)(=O)C2)cc1 (stereo not drawn) | 3.83% (inactive) |
| Cc1ccc(S(=O)(=O)N2CCCCC2)cc1NC(=O)C1CCC1 | 0.72% (inactive) |
| Cc1ccc(-c2nc3ccsc3c(=O)[nH]2)cc1 | 5.58% (inactive) |
| Cc1ccc(-c2nc3ccccc3c(=O)o2)cc1 | 12.5% (inactive) |
| C=CCN1C(=O)/C(=C/c2cccs2)S/C1=N\S(=O)(=O)c1ccc(F)cc1 | 0.38% (inactive) |
| COc1ccc(NC(=O)CCNC(=O)C2CCN(S(=O)(=O)c3ccc(OC)cc3)CC2)cc1 | 10.1% (inactive) |
| CC(C)(C)OC(=O)COc1cc(O)c2c(=O)cc(-c3ccccc3)oc2c1 | 39.4% (inactive) |
| O=C(COc1cc(O)c2c(=O)cc(-c3ccccc3)oc2c1)c1ccccc1 | -3.97% (inactive) |
| CSc1nnc(-c2cc(Br)ccc2N=Cc2c(C)[nH]n(-c3ccccc3)c2=O)c(=O)[nH]1 | 4.16% (inactive) |
| O=[N+]([O-])c1c(Nc2ccccc2O)cc(N2CCOCC2)c2nonc12 | 0.81% (inactive) |
| CCOC(=O)C1CCCN(S(=O)(=O)c2ccc(-c3cc(C)no3)s2)C1 (stereo not drawn) | 3.93% (inactive) |
| CCO[C@H]1OC(C(=O)NCc2nc3ccccc3[nH]2)=C[C@@H](c2ccccc2)[C@@H]1CCCO | -4.83% (inactive) |
| CCO[C@@H]1OC(C(=O)NCc2nc3ccccc3[nH]2)=C[C@H](c2ccccc2)[C@H]1CCCO | 10.6% (inactive) |
| O=C(CSc1nc2ccccc2nc1N1CCCCC1)N1CCN(c2ccccc2)CC1 | -7.86% (inactive) |
| Cc1ccc(C)n1CCN1CCN(C(=O)CSc2nc3ccccc3nc2N2CCOCC2)CC1 | 5.46% (inactive) |
| COc1ccc2[nH]c(=O)c(CN(CC3CCCO3)S(=O)(=O)c3ccccc3)cc2c1 (stereo not drawn) | 2.57% (inactive) |
| Cc1ccccc1OCC(=O)NNC(=O)C1CCCCC1C(=O)O (stereo not drawn) | 2.25% (inactive) |
| Cc1cccc(N(C(=O)c2nsc(Cl)c2Cl)C(C(=O)NC2CCCC2)c2ccc(O)cc2)c1 (stereo not drawn) | -12.7% (inactive) |
| Cc1ccc(C)c(N(C(=O)c2nsc(Cl)c2Cl)C(C(=O)NC2CCCC2)c2ccc(O)cc2)c1 (stereo not drawn) | -2.81% (inactive) |
| C=CCc1c(C)nn(CC(=O)O)c1-c1ccccc1 | -6.59% (inactive) |
| COc1ccc(S(=O)(=O)N2CCC(C(=O)NC(c3nc4ccccc4[nH]3)C(C)C)CC2)cc1 (stereo not drawn) | -6.28% (inactive) |
| O=C(Nc1cc(S(=O)(=O)N2CCOCC2)ccc1N1CCCC1)C1COc2ccccc2O1 (stereo not drawn) | -4.41% (inactive) |
| COC(=O)/C(=C1/Oc2ccc(C(C)(C)C)cc2S1)C(F)(F)F | -1.9% (inactive) |

| Compound | inhibition |
| --- | --- |
| COC(=O)/C(=C1/Oc2ccc(C)cc2S1)C(F)(F)F | 4.4% (inactive) |
| O=S(=O)(c1ccc(Cl)c(NC(=S)Nc2cccc(O)c2)c1)N1CCOCC1 | 1.85% (inactive) |
| CC12CCC(=O)N1C(C(=O)N1CCN(S(=O)(=O)c3cccc(C(F)(F)F)c3)CC1)CS2 (stereo not drawn) | 2.29% (inactive) |
| CC1CC1C(=O)Nc1nc2ccc(Cl)cc2s1 (stereo not drawn) | 16.9% (inactive) |
| O=C(Nc1nc2ccc(Cl)cc2s1)C1CC1 | 7.91% (inactive) |
| O=C(Cc1nnc(NC(=O)Nc2ccc(F)cc2)s1)NCc1ccccc1 | -2.08% (inactive) |
| COc1ccc(N2C(=O)CCC2=O)cc1 | -16.1% (inactive) |
| CCOc1ccc(C(=O)NNC(=O)CN2C(=O)C3CC=CCC3C2=O)cc1OC (stereo not drawn) | 3.32% (inactive) |
| CN(C(=O)COC(=O)c1ccc(Cl)cc1N)C1CCCCC1 | -0.1% (inactive) |
| CN(C(=O)COC(=O)c1cc(NS(=O)(=O)c2cc([N+](=O)[O-])ccc2Cl)ccc1O)C1CCCCC1 | 0.85% (inactive) |
| CCN(C(=O)COC(=O)CNC(=O)c1sc2ccccc2c1Cl)C1CCCCC1 | 39.4% (inactive) |
| CC1CCCC(NC(=O)COC(=O)c2sc3ccccc3c2Cl)C1C (stereo not drawn) | -11.1% (inactive) |
| C=CCn1c(N)c(C(=O)N2CCOCC2)sc1=S | -5.77% (inactive) |
| c1ccc(CCNc2ncnc3sccc23)nc1 | -8.28% (inactive) |
| Cc1ccc(N2CC(C(=O)Nc3cccc(C(=O)NC4CC4)c3)CC2=O)cc1 (stereo not drawn) | -1.62% (inactive) |
| C/C(=N\Nc1nncc2ccccc12)c1ccc(O)cc1 | 13.3% (inactive) |
| COc1ccc(CC(=O)Oc2ccccc2C)cc1 | 10.5% (inactive) |
| CCN(CC)c1ccc(/C=N/NC(=O)c2ccc3nc[nH]c3c2)cc1 | 5.47% (inactive) |
| CNC(=O)COc1coc(CN2CCN(c3ccccc3)CC2)cc1=O | -6.51% (inactive) |
| CC(NC(=O)/C(=C\c1cccc([N+](=O)[O-])c1)NC(=O)c1ccco1)C(=O)O (stereo not drawn) | 2.24% (inactive) |
| CCOC(=O)c1c(NC(=O)c2cc(-c3cccc(O)c3)on2)sc(C(C)=O)c1C | 2.98% (inactive) |
| CC1CCCCN1Cc1c(O)ccc2c(=O)c(-c3nc4ccccc4s3)coc12 (stereo not drawn) | 6.43% (inactive) |
| Cc1oc2c(CN3CCCC(C)C3)c(O)ccc2c(=O)c1-c1ccccc1 (stereo not drawn) | 0.44% (inactive) |
| Cc1cccc(-n2nnnc2SCC(=O)N(CC(C)C)c2c(N)n(CC(C)C)c(=O)[nH]c2=O)c1 | 1.22% (inactive) |

| Compound | inhibition |
| --- | --- |
| CC(C)Cc1nc2oc3c(Cl)ncnc3c2c2c1CCCC2 | 2.35% (inactive) |
| CC(C)Cc1nc2oc3c(NCC(C)O)ncnc3c2c2c1CCCC2 (stereo not drawn) | 2.05% (inactive) |
| CC(C)c1ccc(CCNC(=O)c2cccc(S(=O)(=O)N3CCN(C)CC3)c2)cc1 | -4.06% (inactive) |
| O=C1CCN(CCc2ccccc2)CCN1[C@H](CSc1ccccc1)Cc1ccccc1 | 13.6% (inactive) |
| CCCN1CCC(=O)N([C@H](CSc2ccc(OC)cc2)Cc2ccccc2)CC1 | 0.11% (inactive) |
| Cc1cc(C(=O)CSc2nc(N)cc(N)n2)c(C)n1CC1CCCO1 (stereo not drawn) | -3.69% (inactive) |
| CCn1c(=O)c2cc(C(=O)NC(C)C)sc2c2ccccc21 | -0.74% (inactive) |
| Cc1c(OCc2nn[nH]n2)ccc2c3c(c(=O)oc12)CCCC3 | -3.72% (inactive) |
| COc1ccccc1OCC(=O)Nc1ccc(S(=O)(=O)N(C)c2ccccc2)cc1 | -13.2% (inactive) |
| COc1ccccc1-c1cc(C(F)(F)F)nc(S(C)(=O)=O)n1 | 2.66% (inactive) |
| COc1nc(-c2ccccc2)cc(C(F)(F)F)n1 | -3% (inactive) |
| O=C(NC(=S)Nc1ccc(CN2CCOCC2)cc1)c1cc2ccccc2o1 | 68.5% (inactive) |
| COc1ccc(-n2c(-c3ccc(Br)cc3)n[nH]c2=S)cc1 | 7.43% (inactive) |
| C=CCN(c1nc(C)cc(OC)n1)S(=O)(=O)c1ccccc1 | -6.07% (inactive) |
| CC(OC(=O)/C=C/c1ccc2ccccc2n1)C(=O)N(C)c1ccccc1 (stereo not drawn) | -4.67% (inactive) |
| CC(OC(=O)/C=C/c1ccc2ccccc2n1)C(=O)Nc1ccc(S(N)(=O)=O)cc1 (stereo not drawn) | 11.9% (inactive) |
| NC(=O)c1ccccc1OCC(=O)Nc1cccnc1Cl | 2.44% (inactive) |
| CCCc1ccc(Oc2cc(N3CCOCC3)nc(-c3ccccc3)n2)cc1 | 17.9% (inactive) |
| O=C(O)c1cccc(N/N=C/c2cc(Br)cc(Br)c2O)c1 | -15.9% (inactive) |
| CN(/N=C/c1cc(Br)cc(Br)c1O)c1ccccc1 | 3.99% (inactive) |
| Cc1ccc(C(=O)Nc2ccccc2C(=O)N2CCCCC2C)cc1 (stereo not drawn) | -0.75% (inactive) |
| COCC(=O)Nc1ccc(N2CCOCC2)c(S(=O)(=O)Nc2ccccc2OC)c1 | 1.36% (inactive) |
| CCCCn1c2c(c(=N)c3c1CCC3)CCC2 | -1.93% (inactive) |
| CCCCCCn1c2c(c(=N)c3c1CCC3)CCC2 | -4.99% (inactive) |

| Compound | inhibition |
| --- | --- |
| Cc1ccc(OCC(=O)OCc2c(C)noc2C)cc1C | 3.24% (inactive) |
| Cc1noc(C)c1COC(=O)COc1ccc(C#N)cc1 | 6.51% (inactive) |
| COc1ccc(/C=C/C(=O)OCC(=O)NCC2CCCO2)cc1 (stereo not drawn) | 2.24% (inactive) |
| O=C(COC(=O)/C=C/c1ccc(F)cc1)NCC1CCCO1 (stereo not drawn) | 6.52% (inactive) |
| Cc1noc(C)c1CSc1nnc(-c2ccccc2)n1N | 6.07% (inactive) |
| CCOC(=O)Nc1ccc(C)cc1Br | -1.99% (inactive) |
| CCc1cc(C(=O)Nc2ccccc2)cs1 | -4.05% (inactive) |
| COc1ccc(NC(=O)c2nc[nH]c2C(=O)N(C)Cc2ccccc2)cc1 | 9.08% (inactive) |
| NC1=NC(=O)/C(=C/C=C/c2cccs2)S1 | 18.7% (inactive) |
| COc1ccc(C(=O)Nc2c(N)nc(SCC(=O)NCC3CCCO3)[nH]c2=O)cc1 (stereo not drawn) | 11.2% (inactive) |
| CCN(CC)C(=O)c1sc2nc(-c3ccncc3)[nH]c(=O)c2c1C | -4.66% (inactive) |
| CCN(CC)C(=O)c1sc2nc(Cc3ccccc3)[nH]c(=O)c2c1C | 4.02% (inactive) |
| COc1ccc(-n2c(O)c(/C=C3\C=Nc4ccc(Br)cc43)c(=O)[nH]c2=O)c(OC)c1 | -3.48% (inactive) |
| CCn1c(CSc2nnc(-c3ccc4c(c3)OCO4)o2)nc2cc(S(=O)(=O)N(C)C)ccc21 | -2.02% (inactive) |
| O=C(c1cc(-c2cccc(Cl)c2)nc2ccccc12)N1CCCC1 | 4.01% (inactive) |
| COc1ccc(OC)c(C2CC(c3c(-c4ccccc4)c4cc(Cl)ccc4[nH]c3=O)=NN2S(C)(=O)=O)c1 (stereo not drawn) | 44.4% (inactive) |
| COc1ccc(C2CC(c3c(-c4ccccc4)c4cc(Cl)ccc4[nH]c3=O)=NN2S(C)(=O)=O)cc1OC (stereo not drawn) | 7.95% (inactive) |
| O=C(NCc1cccnc1)c1noc2c1CCCC2 | -1.71% (inactive) |
| CCOC(=O)c1nsnc1NCCCl | 4.35% (inactive) |
| C/C(=N\Nc1ccc(S(=O)(=O)N2CCCCC2)cn1)c1ccc(O)cc1 | -0.43% (inactive) |
| COc1cccc(/C(C)=N/Nc2ccc(S(=O)(=O)N3CCCCC3)cn2)c1 | -2.89% (inactive) |
